Read-out in test [1]: Cytochrome P450 2C19 (Homo sapiens) (UniProt P33261)
In words: CLD_CYP2C19_6hr: CellzDirect (CLD) Gene Expression Assay for xenobiotic metabolism (CYP2C19) at 6 hours (AID 2283678). The method in brief:
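CYP2C19 transcript induction was quantified by quantitative nuclease protection assay with chemiluminescent read-out, 6 h after dosing. Cells were primary human hepatocytes from two donor preparations, given fresh dosing solutions daily in 0.2% DMSO vehicle. Activity was relative to DMSO.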

Test [2] in a line: CCTE_Padilla_ZF_144hpf_TERATOSCORE: (Legacy) CCTE's 144 Hour Post-fertilization zebrafish Assay Teratoscore, Padilla Lab (AID 2283679; active means hit-call score of the fitted dose curve at least 0.9, where 1 is the maximum; inactive means score below 0.9;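 on AC50: zebrafish embryos with chorions exposed by immersion from 6-8 hpf to 5 dpf with daily renewal; teratogenicity score from eye scoring of death hatching and malformations at 144 hpf; higher score means more developmental defects relative to DMSO baseline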). The method in brief:
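Larvae scored by eye at 144 hpf for death, hatching and malformations after a day in clean Hanks'. Before that, daily-renewed exposure at 80 uM (0.4% DMSO, 26C) from roughly 6-8 hpf through 5 dpf, 4 embryos per chemical.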

Read-out in test [3]: Cytochrome P450 3A4 (Homo sapiens) (UniProt P08684)
The test is described as follows: CLD_CYP3A4_6hr: CellzDirect (CLD) Gene Expression Assay for xenobiotic metabolism (CYP3A4) at 6 hours (AID 2283680). The procedure, abridged: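 CYP3A4 mRNA induction, 6 h after dosing of cultured primary human hepatocytes from two donors, read by quantitative nuclease protection (qNPA, chemiluminescence). Vehicle 0.2% DMSO as baseline; morphology-based cytotoxicity annotated yes/no.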

Read-out in test [4]: ABC Transporter (ABCB1), ABCB1 (gene 5243)
In words: CLD_ABCB1_24hr: CellzDirect (CLD) Gene Expression Assay for ABC Transporter (ABCB1) at 24 hours (AID 2283684). The procedure, abridged: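 ABCB1 mRNA induction versus 0.2% DMSO vehicle was read by qNPA chemiluminescence at 24 h. Cultured human hepatocytes from two donor preparations received daily fresh dosing, and phase-contrast cytotoxicity calls were annotated alongside the data.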

Read-out in test [5]: Broad substrate specificity ATP-binding cassette transporter ABCG2 (Homo sapiens) (UniProt Q9UNQ0)
In words: CLD_ABCG2_24hr: CellzDirect (CLD) Gene Expression Assay for ABC Transporter (ABCG2) at 24 hours (AID 2283685). The procedure, abridged:
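ABCG2 mRNA induction, read as gain of chemiluminescent signal over 0.2% DMSO, was measured by quantitative nuclease protection at 24 h. Cultured human liver hepatocytes were given fresh dosing solutions of test chemicals at several concentrations each day.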

Read-out in test [6]: Cytochrome P450 2B6 (Homo sapiens) (UniProt P20813)
In words: CLD_CYP2B6_24hr: CellzDirect (CLD) Gene Expression Assay for xenobiotic metabolism (CYP2B6) at 24 hours (AID 2283686). The method in brief:
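qNPA chemiluminescent measurement of mRNA at 24 hours in human primary hepatocyte cultures from two donor preparations, with daily fresh dosing and 0.2% DMSO vehicle as baseline. Morphology-based cytotoxicity flagged yes/no.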

Read-out in test [7]: Cytochrome P450 2C19 (Homo sapiens) (UniProt P33261)
The test is described as follows: CLD_CYP2C19_24hr: CellzDirect (CLD) Gene Expression Assay for xenobiotic metabolism (CYP2C19) at 24 hours (AID 2283687).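 Further: activity means mRNA induction above DMSO vehicle baseline.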 The method in brief:
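CYP2C19 mRNA was quantified by qNPA chemiluminescence after 24 h of daily dosing of cultured human primary hepatocytes from two donors; vehicle was 0.2% DMSO, and increases over DMSO baseline were fitted.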

Read-out in test [8]: Cytochrome P450 2C9 (Homo sapiens) (UniProt P11712)
The test is described as follows: CLD_CYP2C9_24hr: CellzDirect (CLD) Gene Expression Assay for xenobiotic metabolism (CYP2C9) at 24 hours (AID 2283688). The method in brief:
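Induction of CYP2C9 mRNA was quantified by quantitative nuclease protection assay (chemiluminescence), gain of signal versus 0.2% DMSO vehicle, 24 h after dosing. Human primary hepatocytes (two donors) received fresh chemical daily at multiple concentrations; morphology-based cytotoxicity flagged yes/no.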

Read-out in test [9]: Cytochrome P450 3A4 (Homo sapiens) (UniProt P08684)
In words: CLD_CYP3A4_24hr: CellzDirect (CLD) Gene Expression Assay for xenobiotic metabolism (CYP3A4) at 24 hours (AID 2283689). The procedure, abridged: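 CYP3A4 mRNA induction read by quantitative nuclease protection (chemiluminescence) 24 hr after dosing. Cultured human hepatocytes (two donor preparations) treated daily, vehicle 0.2% DMSO; phase-contrast morphology annotates cytotoxicity.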

Read-out in test [10]: glucuronosyltransferase (UGT1A1), UGT1A1 (gene 54658)
In words: CLD_UGT1A1_24hr: CellzDirect (CLD) Gene Expression Assay for glucuronosyltransferase (UGT1A1) at 24 hours (AID 2283696). The method in brief: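 UGT1A1 transcript induction was measured by quantitative nuclease protection assay (chemiluminescence) in human hepatocyte cultures 24 h after daily fresh dosing, with 0.2% DMSO as vehicle and baseline.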

Read-out in test [11]: Cytochrome P450 3A4 (Homo sapiens) (UniProt P08684)
In words: CLD_CYP3A4_48hr: CellzDirect (CLD) Gene Expression Assay for xenobiotic metabolism (CYP3A4) at 48 hours (AID 2283698). The method in brief:
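CYP3A4 induction read by qNPA chemiluminescence after 48 h, with fresh dosing solutions on consecutive days, in cultured human hepatocytes (two donors). Vehicle 0.2% DMSO as baseline; microscopy-based cytotoxicity annotated yes/no alongside data.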

Read-out in test [12]: Cytochrome P450 2B6 (Homo sapiens) (UniProt P20813)
In words: CLD_CYP2B6_48hr: CellzDirect (CLD) Gene Expression Assay for xenobiotic metabolism (CYP2B6) at 48 hours (AID 2283699).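 Further: actives raise transcript level above DMSO so potency reflects induction.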 The method in brief:
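CYP2B6 transcript induction, read by quantitative nuclease protection (S1 digestion, chemiluminescent detection) 48 h after dosing, is fitted upward against 0.2% DMSO. Cultured human liver primary cells, two donor preparations, received fresh chemical daily over multiple concentrations.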

Read-out in test [13]: Cytochrome P450 2C19 (Homo sapiens) (UniProt P33261)
The test is described as follows: CLD_CYP2C19_48hr: CellzDirect (CLD) Gene Expression Assay for xenobiotic metabolism (CYP2C19) at 48 hours (AID 2283700).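 Further: fitted upward so actives raise CYP2C19 mRNA above the 0.2% DMSO vehicle.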 The procedure, abridged: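 CYP2C19 mRNA induction read by chemiluminescent quantitative nuclease protection assay after 48 h, with fresh compound added daily for two days to cultured human liver hepatocytes. Activity fitted upward against 0.2% DMSO vehicle.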

Read-out in test [14]: HMG-CoA synthase (HMGCS2), HMGCS2 (gene 3158)
The test is described as follows: CLD_HMGCS2_6hr: CellzDirect (CLD) Gene Expression Assay for HMG-CoA synthase (HMGCS2) at 6 hours (AID 2283682).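 Further: actives raise HMGCS2 transcript above the 0.2% DMSO vehicle baseline.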 The procedure, abridged:
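HMGCS2 transcript induction read by quantitative nuclease protection with chemiluminescence, 6 h after dosing of primary human hepatocytes. Baseline was 0.2% DMSO vehicle; phase-contrast morphology gave a yes/no cytotoxicity annotation.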

Read-out in test [15]: xenobiotic metabolism (CYP1A2), CYP1A2 (gene 1544)
In words: CLD_CYP1A2_24hr: CellzDirect (CLD) Gene Expression Assay for xenobiotic metabolism (CYP1A2) at 24 hours (AID 2283683). The method in brief: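 CYP1A2 mRNA induction measured by quantitative nuclease protection (chemiluminescent) in human primary hepatocytes 24 h after multi-concentration chemical dosing with daily fresh solutions. DMSO (0.2%) baseline; positive-direction fitting; morphology-based cytotoxicity noted.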

Read-out in test [16]: sulfotransferase (SULT2A), SULT2A1 (gene 6822)
The test is described as follows: CLD_SULT2A_24hr: CellzDirect (CLD) Gene Expression Assay for sulfotransferase (SULT2A) at 24 hours (AID 2283694). The procedure, abridged:
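mRNA is measured by qNPA: probe hybridisation, S1 nuclease digestion, chemiluminescence, in lysates from human primary hepatocytes harvested 24 h after daily dosing. Vehicle was 0.2% DMSO. Phase-contrast microscopy flagged cytotoxicity (yes/no).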

Read-out in test [17]: xenobiotic metabolism (CYP2C9), CYP2C9 (gene 1559)
The test is described as follows: CLD_CYP2C9_48hr: CellzDirect (CLD) Gene Expression Assay for xenobiotic metabolism (CYP1A2) at 48 hours (AID 2283701; active means hit-call score of the fitted dose curve at least 0.9, where 1 is the maximum; inactive means score below 0.9). The procedure, abridged: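 mRNA level measured by quantitative nuclease protection (S1 digestion, chemiluminescent detection) in lysates of human primary hepatocytes exposed 48 h with daily re-dosing. Induction fitted positively versus 0.2% DMSO; morphology-based cytotoxicity flagged yes/no.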

Read-out in test [18]: Glyceraldehyde-3-phosphate dehydrogenase (Homo sapiens) (UniProt P04406)
In words: CLD_GAPDH_6hr: CellzDirect (CLD) Gene Expression Assay for Baseline Control (Glyceraldehyde 3-phosphate dehydrogenase) at 6 hours (AID 2283681).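 Further: active means increased signal relative to DMSO vehicle.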 The procedure, abridged:
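GAPDH baseline-control readout from qNPA (S1 nuclease digestion, probe hybridization, chemiluminescence) in lysates of cultured human hepatocytes harvested 6 h post-dosing. Chemicals tested at multiple concentrations versus 0.2% DMSO vehicle; microscopy-based cytotoxicity flagged yes/no.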

Read-out in test [19]: alkyl and aryl transferase (GSTA2), GSTA2 (gene 2939)
The test is described as follows: CLD_GSTA2_24hr: CellzDirect (CLD) Gene Expression Assay for alkyl and aryl transferase (GSTA2) at 24 hours (AID 2283693). The procedure, abridged: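 GSTA2 transcript levels were quantified by quantitative nuclease protection assay in primary human hepatocytes 24 h after daily dosing with fresh solutions at multiple concentrations; 0.2% DMSO vehicle as baseline, cytotoxicity flagged morphologically.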

The structures appear in SMILES notation. Records with an inconclusive call do not appear. Calls of active or inactive are those of the source. How the source made its calls, unless noted: active means hit-call score of the fitted dose curve at least 0.9, where 1 is the maximum; inconclusive means response in the unintended direction; inactive means score below 0.9.

This passage reports outcome and AC50 results from PubChem BioAssay (EPA / NIEHS).

Broad substrate specificity ATP-binding cassette transporter ABCG2 (Homo sapiens), sequence (Q9UNQ0 whole entry, looked up): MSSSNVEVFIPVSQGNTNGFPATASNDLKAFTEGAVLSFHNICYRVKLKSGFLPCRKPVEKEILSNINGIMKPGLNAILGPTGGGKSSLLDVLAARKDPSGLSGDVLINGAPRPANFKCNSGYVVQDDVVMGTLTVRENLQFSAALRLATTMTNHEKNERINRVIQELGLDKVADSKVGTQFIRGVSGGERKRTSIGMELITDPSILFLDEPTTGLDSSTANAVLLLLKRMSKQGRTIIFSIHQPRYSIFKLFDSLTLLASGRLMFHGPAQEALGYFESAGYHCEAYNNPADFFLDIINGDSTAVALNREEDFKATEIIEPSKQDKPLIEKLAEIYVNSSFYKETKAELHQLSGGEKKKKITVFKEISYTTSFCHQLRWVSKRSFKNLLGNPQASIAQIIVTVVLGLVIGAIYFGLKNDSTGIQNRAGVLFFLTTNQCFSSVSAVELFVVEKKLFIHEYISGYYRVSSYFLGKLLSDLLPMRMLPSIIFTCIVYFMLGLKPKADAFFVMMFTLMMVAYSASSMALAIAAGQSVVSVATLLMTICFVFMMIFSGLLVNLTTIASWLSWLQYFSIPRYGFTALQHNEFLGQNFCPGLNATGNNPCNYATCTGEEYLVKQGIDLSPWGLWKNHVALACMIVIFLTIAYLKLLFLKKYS
Cytochrome P450 3A4 (Homo sapiens), sequence (P08684 whole entry, looked up): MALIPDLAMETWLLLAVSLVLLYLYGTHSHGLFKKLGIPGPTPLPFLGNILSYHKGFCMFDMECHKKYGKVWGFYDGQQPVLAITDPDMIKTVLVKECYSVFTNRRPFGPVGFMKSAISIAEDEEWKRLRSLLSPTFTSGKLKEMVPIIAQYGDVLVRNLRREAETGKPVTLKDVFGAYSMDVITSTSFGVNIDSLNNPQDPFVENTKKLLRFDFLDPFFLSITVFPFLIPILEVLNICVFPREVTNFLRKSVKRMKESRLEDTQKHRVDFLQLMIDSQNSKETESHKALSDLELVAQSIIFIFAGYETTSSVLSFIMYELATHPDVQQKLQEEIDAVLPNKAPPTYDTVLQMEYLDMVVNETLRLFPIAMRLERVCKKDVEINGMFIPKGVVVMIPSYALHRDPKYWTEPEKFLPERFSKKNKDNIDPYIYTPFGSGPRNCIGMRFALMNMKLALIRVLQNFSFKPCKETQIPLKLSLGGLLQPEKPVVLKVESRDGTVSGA
Cytochrome P450 2C19 (Homo sapiens), sequence (P33261 whole entry, looked up): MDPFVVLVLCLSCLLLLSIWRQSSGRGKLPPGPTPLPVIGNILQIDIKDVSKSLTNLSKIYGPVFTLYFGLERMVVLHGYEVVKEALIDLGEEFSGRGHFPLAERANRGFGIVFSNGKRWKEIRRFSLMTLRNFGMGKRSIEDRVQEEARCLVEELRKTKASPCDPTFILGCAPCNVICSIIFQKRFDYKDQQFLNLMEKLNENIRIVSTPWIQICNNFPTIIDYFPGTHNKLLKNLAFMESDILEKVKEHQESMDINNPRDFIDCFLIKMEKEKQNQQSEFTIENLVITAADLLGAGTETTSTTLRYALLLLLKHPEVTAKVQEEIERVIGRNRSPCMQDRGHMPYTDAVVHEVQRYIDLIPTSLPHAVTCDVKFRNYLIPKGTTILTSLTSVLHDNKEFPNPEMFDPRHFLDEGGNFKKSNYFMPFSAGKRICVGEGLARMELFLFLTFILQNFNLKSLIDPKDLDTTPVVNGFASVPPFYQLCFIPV
Glyceraldehyde-3-phosphate dehydrogenase (Homo sapiens), sequence (P04406 whole entry, looked up): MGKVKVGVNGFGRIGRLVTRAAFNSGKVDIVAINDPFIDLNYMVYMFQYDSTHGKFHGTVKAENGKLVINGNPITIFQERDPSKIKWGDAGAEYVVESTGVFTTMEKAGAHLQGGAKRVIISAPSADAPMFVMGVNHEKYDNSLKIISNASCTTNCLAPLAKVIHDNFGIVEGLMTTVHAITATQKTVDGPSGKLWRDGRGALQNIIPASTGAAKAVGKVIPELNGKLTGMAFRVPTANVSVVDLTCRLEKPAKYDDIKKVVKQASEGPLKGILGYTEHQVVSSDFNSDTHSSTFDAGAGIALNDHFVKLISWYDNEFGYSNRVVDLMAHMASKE

As to `CC(=NC#N)N(C)Cc1ccc(Cl)nc1`, the result in test [1], in test [2], in [3], in test [4], in [5] and in [6] was inactive. Besides, the molecule was classed as inactive in test [7], in [8], in test [9], in test [10], in test [11] and in [12]. The outcome in test [13] was inactive.

On to `CN1COCN(Cc2cnc(Cl)s2)C1=N[N+](=O)[O-]`, for which the molecule was called inactive in test [1], in test [2], in [14], in test [6], in test [8] and in [9]. The result in test [10], in test [11] and in [13] was inactive.

What is called AC50 is the concentration at which the activity in the assay is half-maximal. As to `CC[C@H](C)[C@H]1O[C@]2(C=C[C@@H]1C)C[C@@H]1C[C@@H](C/C=C(\C)[C@@H](O[C@H]3C[C@H](OC)[C@@H](O[C@H]4C[C@H](OC)[C@@H](NC)[C@H](C)O4)[C@H](C)O3)[C@@H](C)/C=C/C=C3\CO[C@@H]4[C@H](O)C(C)=C[C@@H](C(=O)O1)[C@]34O)O2`, the AC50 was 32.6 µM (active) in test [1] and 3.41 µM (active) in [2]. Also, the molecule was classed as inactive in test [14], in test [15], in test [4], in [5], in test [6] and in test [8]. In addition, the molecule was classed as inactive in test [9], in [10] and in [11].

As to `CC(C1CC1)C(O)(Cn1cncn1)c1ccc(Cl)cc1` (stereo not given), the outcome in test [1], in test [16], in test [10] and in test [13] was inactive. Besides, the concentration at half-maximal activity (AC50) in test [2] was 57.6 µM (active); in [6], 4.02 µM (active); in test [9], 3.78 µM (active); in test [11], 20 µM (active); in [17] it was 0.0911 µM (active).

Regarding `COc1cc(OC)nc(Sc2cccc(Cl)c2C(=O)O)n1`, the outcome in [1], in test [2], in test [18], in [14], in [5] and in test [6] was inactive. In addition, the molecule was classed as inactive in [8], in test [19], in test [10] and in [13]. Besides, the AC50 in test [9] is 20 µM (active); in test [11], 35.2 µM (active).

Consider `CNC(=O)ON=C(C)SC`, for which the call in test [1], in test [14], in test [5], in [6], in [9] and in [10] was inactive. Moreover, the molecule was classed as inactive in [11] and in test [13]. Besides, the concentration at half-maximal activity (AC50) in test [2] was 73.3 µM (active).

Take `CCOP(=O)(OCC)Oc1cc(C)nc(C(C)C)n1`: the call in test [1], in [14], in test [5], in [8], in [9] and in test [19] was inactive. Besides, the outcome in [10] and in test [13] was inactive. The concentration at half-maximal activity (AC50) was 38.2 µM (active) in test [2], 30.7 µM (active) in [15], 20 µM (active) in test [6] and 20 µM (active) in test [11].
